Compounds without any hit were thinned out: in the full panel of roughly 83,000, 20% have a hit.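 Activity criterion: percent growth below 10, measured after cells in 96-well plates were exposed to a single compound concentration for 48 hours.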 A number with no mark means an inactive call. The source made the active and inactive calls.

Test in all cases: NCI-60 one-dose screen, 48 h (100 = growth as untreated, 0 = no growth, -100 = all killed)
Settings in all cases: 10 µM unless noted

The subject of test [1] is EKVX NSCLC.
The subject of test [2] is SN12C renal.
Test [3] deals with UO-31 renal.
Test [4] relates to TK-10 renal.
Test [5] relates to ACHN renal.
Test [6] has as its system CAKI-1 renal.
Test [7] deals with A498 renal.
The test system of test [8] is CCRF-CEM leukemia.
Test [9] concerns MOLT-4 leukemia.
The test system of test [10] is SR leukemia.
The subject of test [11] is RPMI-8226 leukemia.
The subject of test [12] is OVCAR-8 ovarian.
The test system of test [13] is OVCAR-5 ovarian.
Test [14] relates to OVCAR-4 ovarian.
The subject of test [15] is SK-OV-3 ovarian.
For test [16], the system named is IGROV1 ovarian.
Test [17] relates to OVCAR-3 ovarian.
In test [18] the test system is NCI/ADR-RES ovarian.

For `CN1C/C=C\CCOc2cccc(c2)-c2ccnc(n2)Nc2cccc(c2)C1`, the growth in test [1] was -14.7% (active); in test [2], -41.5% (active); in test [3], -79.3% (active); in [4], -53.2% (active); in test [5], -37.9% (active); in test [6], -87.9% (active). Further, the growth is -77.8% (active) in test [7]; 3.32% (active) in test [8]; -20% (active) in [9]; -29.1% (active) in [10]; -42.5% (active) in test [11]; -22.4% (active) in test [12]. The growth in test [13] was 6.02% (active); in test [14], -28.5% (active); in [15], -17.2% (active); in [16], -44.9% (active); in test [17], 3.03% (active); in test [18], -29% (active).

`Cc1ccc(NC(=O)Nc2ccc(Nc3ncnc4sc5c(c34)CCOC5)cc2)cc1Cl`: the growth in test [1] is 110%; in [2] it was 102%; in test [3], 78.6%; in [4] it was 103%; in test [5], 94.6%; in [6] it was 91.7%. The growth was 90.4% in test [7]; 90.3% in [8]; 88.9% in [9]; 89% in test [10]; 105% in [11]; 91.9% in [12]. In addition, the growth in test [13] is 114%; in [14], 121%; in test [15], 73.4%; in test [16], 99.1%; in [17], 102%; in test [18], 106%.

For `CN1CCN(c2ccc(C(=O)Nc3n[nH]c4ccc(Cc5cc(F)cc(F)c5)cc34)c(NC3CCOCC3)c2)CC1`, the growth in test [1] is 8.7% (active); in test [2], -6.17% (active); in test [3] it was -90.7% (active); in test [4] it was -5.76% (active); in test [5] it was -7.72% (active); in test [6] it was -80.7% (active). In addition, the growth in [7] was -54.8% (active); in test [8] it was 1.8% (active); in test [9], -20.4% (active); in test [10], -28.6% (active); in test [11] it was -29.6% (active); in test [12] it was 22.6%. In addition, the growth in test [13] is 1.41% (active); in test [14], -6.27% (active); in test [15], 20.1%; in [16], -46.1% (active); in test [17], 32.8%; in test [18] it was 10.8%.

For `Cc1c(CN2CCN(C(=O)[C@H](C)O)CC2)sc2c(N3CCOCC3)nc(-c3cnc(N)nc3)nc12`, the growth is 1.75% (active) in test [1]; 4.45% (active) in [2]; -30.6% (active) in test [3]; -31.4% (active) in test [4]; -11% (active) in test [5]; -17.8% (active) in test [6]. The growth was -52.9% (active) in [7]; 7.59% (active) in test [8]; 1.65% (active) in test [9]; -3.28% (active) in test [10]; 1.84% (active) in test [11]; -4.51% (active) in test [12]. Further, the growth is -11.6% (active) in test [13]; -9.47% (active) in test [14]; -39.1% (active) in test [15]; -50.1% (active) in test [16]; 3.12% (active) in [17]; 7% (active) in [18].

Consider `Cc1nc2cc(-c3nn(C(C)C)c4ncnc(N)c34)ccc2o1`, for which the growth in test [1] was -10.3% (active); in test [2] it was 1.14% (active); in test [3], -35.7% (active); in [4] it was -47% (active); in [5], -13.4% (active); in [6], -36.7% (active). The growth was -55.5% (active) in test [7]; 6.03% (active) in test [8]; -8.69% (active) in test [9]; -0.778% (active) in [10]; -9.63% (active) in [11]; -29.1% (active) in test [12]. Also, the growth was -11.3% (active) in test [13]; -27.4% (active) in test [14]; -40.9% (active) in test [15]; -39% (active) in test [16]; 2.45% (active) in [17]; -22.5% (active) in test [18].

As for `COCc1c(-c2ccc(NC(=O)Nc3cc(C(F)(F)F)ccc3F)c(F)c2)c2c(N)ncnn2c1CN1CCOCC1`, the growth was -25.4% (active) in test [1]; -10.8% (active) in [2]; -20% (active) in [3]; -43% (active) in test [4]; -1.81% (active) in test [5]; -11.4% (active) in [6]. In addition, the growth in test [7] was -64.3% (active); in test [8], 5.76% (active); in [9] it was -5.86% (active); in [10], -9.37% (active); in [11], -33.1% (active); in test [12] it was -28.6% (active). Besides, the growth in test [13] is -18.3% (active); in test [14], -6.98% (active); in test [15] it was -34.8% (active); in test [16] it was -21.6% (active); in test [17], 6.05% (active); in test [18] it was -21.4% (active).

For `CCn1cc(-c2ccnc3[nH]c(-c4cccc(CN(C)C)c4)cc23)c(-c2ccc(NC(=O)N(C)C)cc2)n1`, the growth in [1] is 55.4%; in test [2] it was 24.1%; in [3], -10.7% (active); in test [4] it was 44.3%; in [5] it was 15.4%; in test [6], 6.96% (active). The growth in [7] was -34.1% (active); in test [8], 4.15% (active); in test [9], 7.17% (active); in test [10], -15.8% (active); in test [11], 3% (active); in test [12], 24.9%. In addition, the growth in [13] is 24.5%; in [14], 41.1%; in test [15] it was -0.688% (active); in test [16] it was 26.3%; in test [17] it was 48.1%; in [18], 72.4%.

Take `C=CCN1C(=O)c2cccc3c(-c4ccc5c(c4)ncn5C4CCCCC4)ccc(c23)C1=O`: the growth is 52.9% in test [1]; 61.5% in [2]; 34.5% in test [3]; 69.9% in test [4]; 55.3% in test [5]; 52.2% in test [6]. Moreover, the growth was 76.9% in test [7]; 33% in test [8]; 5.4% (active) in test [9]; 39.8% in test [10]; 29.5% in test [11]; 49.5% in [12]. The growth in test [13] is 75.3%; in test [14] it was 32.3%; in test [15], 73.4%; in test [16] it was 67.1%; in test [17] it was 62.4%; in test [18], 39.6%.
